In PubChem BioAssay (NCATS):
Records with an inconclusive call do not appear. The source made the active and inactive calls. Unless noted, the call rests on the fitted dose curve.

What was measured:
[1] = Primary qHTS for inhibitors of SARS-S pseudo-typed particle cell entry (AID 1479145); further: nearly all actives have a fitted effect of over 45% in size; further: potency means the concentration at half of the fitted maximal effect
[2] = Primary qHTS for Huh7 cytotoxicity: counterscreen for inhibitors of MERS-S pseudotyped particle cell entry (AID 1479147); further: potency means the concentration at half of the fitted maximal effect; on activity change, negative = cytotoxicity: on the % scale 0 is the no-effect control and ±100 the full control effect
[3] = Primary qHTS for inhibitors of MERS-S pseudo-typed particle cell entry (AID 1479149); further: nearly all actives have a fitted effect of over 60% in size; further: potency means the concentration at half of the fitted maximal effect
[4] = Primary qHTS for Vero E6 cytotoxicity: counterscreen for inhibitors of SARS-S pseudo-typed particle cell entry (AID 1479150); further: potency means the concentration at half of the fitted maximal effect; on activity change, negative = cytotoxicity: on the % scale 0 is the no-effect control and ±100 the full control effect
[5] = biological target: Protein phosphatase 1D (Homo sapiens) (UniProt O15297); assay: RapidFire Mass Spectrometry qHTS Assay for Modulators of WT P53-Induced Phosphatase 1 (WIP1) (AID 1347424; active means well fitted curve in the direction sought with a large enough effect; an effect the other way counts as inactive or inconclusive;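 further: amount of dephosphorylated VEPPL-S-QETFS peptide product formed by WIP1; series mostly up to about 63 µM; plate controls were DMSO wells for no effect and GSK830371 inhibitor control at 10 µM for full effect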)
Outline: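 WIP1 (10 nM final) was preincubated 1 h at room temperature with compounds in Tris-HCl pH 7.5, 30 mM MgCl2, TCEP, EGTA, BSA; 2 uM VEPPL-pS-QETFS phosphopeptide was added for 5 min, quenched with formic acid, and dephosphorylated product quantified by RapidFire MS.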

[6] = biological target: Protein phosphatase 1D (Homo sapiens) (UniProt O15297); assay: Rhodamine-PBP qHTS Assay for Modulators of WT P53-Induced Phosphatase 1 (WIP1) (AID 1347425; active means well fitted curve in the direction sought with a large enough effect; an effect the other way counts as inactive or inconclusive; further: % of control where 0% means no effect)
Outline: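 Read-out: Rhodamine-PBP fluorescence (ex 525/em 598 nm) for released Pi, read each minute for 11 min after adding 10 uM VEPPL-pS-QETFS; signal taken as f1 minus pre-substrate f0. Enzyme 5 nM WIP1 with 1 hr room-temperature compound preincubation.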

[7] = Primary qHTS for inhibitors of La Crosse Virus (LACV) - induced cell death in SH-SY5Y cells (AID 1508616; active means well fitted curve in the direction sought with a large enough effect; an effect the other way counts as inactive or inconclusive;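 further: top concentration of the series differs between compounds; 0% = infected DMSO wells and 100% = uninfected DMSO wells; higher means more rescue of cells from virus-induced death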)
Outline: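 Luminescent ATP readout (ATPLite 1step, 5 min room temperature) measured rescue from LACV-induced death after 6 days of infection at 0.01 MOI; normalized to infected DMSO wells and uninfected DMSO wells.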

Chain of Protein phosphatase 1D (Homo sapiens) (O15297 whole entry, looked up): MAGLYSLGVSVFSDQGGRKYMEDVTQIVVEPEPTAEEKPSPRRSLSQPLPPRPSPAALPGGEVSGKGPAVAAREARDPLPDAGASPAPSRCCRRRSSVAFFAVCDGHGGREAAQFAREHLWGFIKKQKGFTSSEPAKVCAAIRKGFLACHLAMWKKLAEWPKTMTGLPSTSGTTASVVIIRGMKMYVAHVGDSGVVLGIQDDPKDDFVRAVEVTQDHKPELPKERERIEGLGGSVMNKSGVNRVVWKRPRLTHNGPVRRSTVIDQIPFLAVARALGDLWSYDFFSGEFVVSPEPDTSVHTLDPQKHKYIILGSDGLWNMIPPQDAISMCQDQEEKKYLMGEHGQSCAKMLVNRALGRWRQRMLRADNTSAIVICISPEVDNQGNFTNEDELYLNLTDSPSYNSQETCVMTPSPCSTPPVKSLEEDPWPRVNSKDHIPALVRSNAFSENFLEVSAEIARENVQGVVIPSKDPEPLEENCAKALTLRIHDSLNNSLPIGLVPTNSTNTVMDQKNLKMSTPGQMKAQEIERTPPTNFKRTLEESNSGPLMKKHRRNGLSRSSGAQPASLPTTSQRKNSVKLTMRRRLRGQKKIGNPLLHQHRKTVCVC

COC(=O)Nc1nc2ccc(S(=O)c3ccccc3)cc2[nH]1 (stereo unspecified)
inactive: Potency [1] | Potency [2] | Potency [3]

Oc1c(Cl)cc(Cl)c2cccnc12
inactive: Potency [1]

C[C@]12C=CC(=O)C=C1CC[C@H]1[C@@H]3C[C@@H](O)[C@](O)(C(=O)CO)[C@@]3(C)C[C@H](O)[C@@]12F
inactive: Potency [1] | Potency [2] | Potency [3] | Potency [4]

CCC(=O)O[C@]1(C(=O)COC)[C@@H](C)C[C@H]2[C@@H]3CCC4=CC(=O)C=C[C@]4(C)C3(F)[C@@H](O)C[C@@]21C (stereo partly specified)
inactive: Potency [1] | Potency [2] | Potency [3] | Potency [4]

CCCCCCCCCCCCCCCC[n+]1ccccc1
active: Potency [1] 3.16 µM | Potency [2] 11.2 µM | Potency [3] 7.08 µM

O=C1OC2(c3ccc(O)cc3Oc3cc(O)ccc32)c2ccccc21
inactive: Potency [1] | Potency [2] | Potency [3] | Potency [4]

O=C(O)c1ccc(OCCCOc2ccc(C(=O)O)cc2)cc1
inactive: Potency [1] | Potency [2] | Potency [3] | Potency [4]

NC(=O)CC[C@@H](N)C(=O)O
inactive: Potency [1] | Potency [2] | Potency [3] | Potency [4]

C[C@H]1O[C@@H](O[C@H]2CC[C@@]3(C)[C@H](CC[C@@H]4[C@@H]3C[C@@H](O)[C@]3(C)[C@@H](C5=CC(=O)OC5)CC[C@]43O)C2)C[C@H](O)[C@@H]1O[C@H]1C[C@H](O)[C@H](O[C@H]2C[C@H](O)[C@H](O[C@@H]3O[C@H](CO)[C@@H](O)[C@H](O)[C@H]3O)[C@@H](C)O2)[C@@H](C)O1
active: Potency [1] 0.891 µM | Potency [2] 1 µM
inactive: Potency [3]

CN1CCOC(c2ccccc2)c2ccccc2C1 (stereo unspecified)
inactive: Potency [1] | Potency [2] | Potency [3] | Potency [4]

N[C@@H](CSCCCO)C(=O)O
inactive: Potency [1] | Potency [2] | Potency [3] | Potency [4]

CCCCCCCCCCCC[N+](C)(C)CCOc1ccccc1
inactive: Potency [5] | outcome [6] | Potency [2] | outcome [7]
active: Potency [3] 22.4 µM

NC(=O)C1(N2CCCCC2)CCN(CCCC(=O)c2ccc(F)cc2)CC1
inactive: Potency [1] | Potency [2] | Potency [3] | Potency [4]

C[C@@H]1C[C@H]2[C@@H]3CCC4=CC(=O)C=C[C@]4(C)[C@@]3(Cl)[C@@H](O)C[C@]2(C)[C@@]1(OC(=O)c1ccco1)C(=O)CCl
inactive: Potency [1] | Potency [2] | Potency [3] | Potency [4]

C#C[C@]1(O)C=C[C@H]2[C@@H]3CCC4=CC(=O)CC[C@@H]4[C@H]3CC[C@@]21CC
inactive: Potency [5] | outcome [6] | Potency [2] | Potency [3] | Potency [4] | outcome [7]

CCCSS/C(CCO)=C(\C)N(C=O)Cc1cnc(C)nc1N
inactive: Potency [1] | Potency [2] | Potency [3] | Potency [4]

CCCCCCCCCCCCCCCC[N+](C)(C)Cc1ccccc1
inactive: Potency [2]
active: Potency [1] 7.94 µM

Clc1ccc(CSC(Cn2ccnc2)c2ccc(Cl)cc2Cl)cc1 (stereo unspecified)
inactive: Potency [5] | outcome [6] | Potency [2] | outcome [7]

[O-][n+]1ccccc1SSc1cccc[n+]1[O-]
inactive: Potency [1]

O=C1c2ccccc2C(=O)C1c1ccccc1
inactive: Potency [1] | Potency [2] | Potency [3] | Potency [4]

CC1(C)[C@H](C(=O)O)N2C(=O)C[C@H]2S1(=O)=O
inactive: Potency [1] | Potency [2] | Potency [3] | Potency [4]

CC(=O)Oc1ccc(C(c2ccc(OC(C)=O)cc2)c2ccccn2)cc1
active: Potency [1] 1.41 µM
inactive: Potency [2] | Potency [3]

CC(=O)Oc1ccc(C(=C2CCCCC2)c2ccc(OC(C)=O)cc2)cc1
inactive: Potency [1] | Potency [2] | Potency [3] | Potency [4]

Nc1ccc2cc3ccc(N)cc3nc2c1
active: Potency [1] 14.1 µM

CCOC(=O)NNc1nncc2ccccc12
inactive: Potency [1] | Potency [2] | Potency [3] | Potency [4]

C[C@H]1C[C@H]2[C@@H]3CCC4=CC(=O)C=C[C@]4(C)[C@H]3C(=O)C[C@]2(C)[C@@]1(O)C(=O)CO
inactive: Potency [1] | Potency [2] | Potency [3] | Potency [4]

NCCNC(=O)c1ccc(Cl)cn1
inactive: Potency [1] | Potency [2] | Potency [3] | Potency [4]

CC(COc1ccccc1)NC(C)C(O)c1ccc(O)cc1 (stereo unspecified)
inactive: Potency [1] | Potency [2] | Potency [3] | Potency [4]

OC(CCN1CCCCC1)(c1ccccc1)C1CC2C=CC1C2 (stereo unspecified)
inactive: Potency [1] | Potency [2] | Potency [3] | Potency [4]

c1ccc2c(c1)Sc1ccccc1N2CC1CN2CCC1CC2 (stereo unspecified)
inactive: Potency [5] | outcome [6] | Potency [4]

C[C@@]12C(=O)OC(=O)[C@]1(C)C1CCC2O1
active: Potency [1] 14.1 µM | Potency [2] 22.4 µM

CN(C)C(=S)SC(=S)N(C)C
active: Potency [1] 1.41 µM | Potency [2] 3.16 µM | Potency [3] 1 µM | Potency [4] 2.82 µM

CC1N=C(N)OC1c1ccccc1 (stereo unspecified)
inactive: Potency [5] | outcome [6] | outcome [7]

NCCc1cnc[nH]1
inactive: Potency [1] | Potency [2] | Potency [3] | Potency [4]

CCOC(=O)C(C)(C)Oc1ccc(Cl)cc1
inactive: Potency [1] | Potency [2] | Potency [3] | Potency [4]

CCn1cc(C(=O)O)c(=O)c2cc(F)c(N3CCNCC3)nc21
inactive: Potency [1] | Potency [2] | Potency [3] | Potency [4]

CCC(C(=O)OCCN1CCOC(c2ccccc2)C1C)c1ccccc1 (stereo unspecified)
inactive: Potency [1] | Potency [2] | Potency [3] | Potency [4]

Oc1cc(O)c2c(c1)O[C@H](c1ccc(O)c(O)c1)[C@H](O)C2
inactive: Potency [1] | Potency [2] | Potency [3] | Potency [4]

CCN[C@H]1C[C@H](C)S(=O)(=O)c2sc(S(N)(=O)=O)cc21
inactive: Potency [1] | Potency [2] | Potency [3] | Potency [4]

CCCCC1(COC(=O)CCC(=O)O)C(=O)N(c2ccccc2)N(c2ccccc2)C1=O
inactive: Potency [1] | Potency [2] | Potency [3] | Potency [4]

O=C(NN1CCCC1)NS(=O)(=O)c1ccc(Cl)cc1
inactive: Potency [1] | Potency [2] | Potency [3] | Potency [4]

N[C@@H](CSSC[C@H](N)C(=O)O)C(=O)O
inactive: outcome [1] inactive [at 0.573 µM] | activity change, negative = cytotoxicity [2] 2.73% [at 0.573 µM] | outcome [3] inactive [at 0.573 µM] | activity change, negative = cytotoxicity [4] 4.84% [at 0.573 µM]

O=C(O)c1cn(-c2ccc(F)cc2)c2cc(N3CCNCC3)c(F)cc2c1=O
inactive: Potency [1] | Potency [2] | Potency [3] | Potency [4]

CC(CNC1CCCCC1)OC(=O)c1ccccc1 (stereo unspecified)
inactive: Potency [1] | Potency [2] | Potency [3] | Potency [4]

Nc1c(CC(=O)O)cccc1C(=O)c1ccc(Br)cc1
inactive: Potency [1] | Potency [2] | Potency [3] | Potency [4]

Nc1ccc(S(=O)(=O)Nc2cnc3ccccc3n2)cc1
inactive: Potency [1] | Potency [2] | Potency [3] | Potency [4]

CCN(CC)C(=O)C1CN2CCc3cc(OC)c(OC)cc3C2CC1OC(C)=O (stereo unspecified)
inactive: Potency [1] | Potency [2] | Potency [3] | Potency [4]

CC1(C)[C@@H](OC(=O)CCC(=O)O)CC[C@]2(C)[C@H]3C(=O)C=C4[C@@H]5C[C@@](C)(C(=O)O)CC[C@]5(C)CC[C@@]4(C)[C@]3(C)CC[C@@H]12
inactive: Potency [1] | Potency [2] | Potency [3] | Potency [4]

CCN(CC)C(=O)N1CCN(C)CC1
inactive: Potency [1] | Potency [2] | Potency [3] | Potency [4]

CCN(CC)CC(=O)Nc1c(C)cccc1C(=O)OC
inactive: Potency [1] | Potency [2] | Potency [3] | Potency [4]

CN1C(=O)CC(c2ccccc2)C1=O (stereo unspecified)
inactive: Potency [1] | Potency [2] | Potency [3] | Potency [4]

O=C(O)COC(=O)Cc1ccccc1Nc1c(Cl)cccc1Cl
inactive: Potency [1] | Potency [2] | Potency [3] | Potency [4]

COC(=O)Nc1nc2ccc(Sc3ccccc3)cc2[nH]1
inactive: Potency [1] | Potency [2] | Potency [3] | Potency [4]

CCCCC[C@H](O)C=C[C@H]1[C@H](O)CC(=O)[C@H]1CC=CCCCC(=O)O
inactive: Potency [1] | Potency [2] | Potency [3] | Potency [4]

C#C[C@]1(O)CC[C@H]2[C@@H]3CCC4=CC(=O)CC[C@@H]4[C@H]3CC[C@@]21C
inactive: Potency [1] | Potency [2] | Potency [3] | Potency [4]

CC(=O)N(CC(=O)N(C)C)c1ccccc1
inactive: Potency [1] | Potency [2] | Potency [3] | Potency [4]

O=C(O)/C=C/c1ccc(Cn2ccnc2)cc1
inactive: Potency [1] | Potency [2] | Potency [3] | Potency [4]

O=Cc1ccccc1C=O
inactive: Potency [1] | Potency [2] | Potency [3] | Potency [4]

COC(=O)C1=C(C)NC(COC(N)=O)=C(C(=O)OC(C)C)C1c1cccc(Cl)c1Cl (stereo unspecified)
inactive: Potency [1] | Potency [2] | Potency [3] | Potency [4]

CC(O)Cn1cnc2c1c(=O)n(C)c(=O)n2C (stereo unspecified)
inactive: Potency [1] | Potency [2] | Potency [3] | Potency [4]

Nc1ccc(C(=O)NCC(=O)O)cc1
inactive: Potency [1] | Potency [2] | Potency [3] | Potency [4]

OC[C@@H](O)[C@H](O)[C@H](O)[C@@H](O)CO
inactive: Potency [1] | Potency [2] | Potency [3] | Potency [4]

NCC1CCC(C(=O)Oc2ccc(CCC(=O)O)cc2)CC1 (stereo unspecified)
inactive: Potency [1] | Potency [2] | Potency [3] | Potency [4]

NS(=O)(=O)c1cc2c(cc1Cl)NC(C1CC3C=CC1C3)NS2(=O)=O (stereo unspecified)
inactive: Potency [1] | Potency [2] | Potency [3] | Potency [4]

CCCCOc1ccc(OCCCN2CCOCC2)cc1
inactive: Potency [1] | Potency [2] | Potency [3] | Potency [4]

CCCCC(=O)O[C@]1(C(=O)CO)CC[C@H]2[C@@H]3CCC4=CC(=O)CC[C@]4(C)[C@H]3[C@@H](O)C[C@@]21C
inactive: Potency [1] | Potency [2] | Potency [3] | Potency [4]

CNC1CCCN(c2c(F)cc3c(=O)c(C(=O)O)cn(C4CC4)c3c2OC)C1 (stereo unspecified)
inactive: Potency [1] | Potency [2] | Potency [3] | Potency [4]

O=c1cc(CO)occ1O
inactive: Potency [1] | Potency [2] | Potency [3] | Potency [4]

N[C@H]1CN(c2c(F)cc3c(=O)c(C(=O)O)cn(C4C[C@@H]4F)c3c2Cl)CC12CC2 (stereo partly specified)
inactive: Potency [1] | Potency [2] | Potency [3] | Potency [4]

CNC(=O)Oc1ccc2c(c1)[C@]1(C)CCN(C)[C@@H]1N2C
inactive: Potency [1] | Potency [2] | Potency [3] | Potency [4]

CC(C)(Oc1ccc(CCNC(=O)c2ccc(Cl)cc2)cc1)C(=O)O
inactive: Potency [1] | Potency [2] | Potency [3] | Potency [4]

CN(C)CCN(Cc1cccs1)c1ccccn1
inactive: Potency [1] | Potency [2] | Potency [3] | Potency [4]

C[N+]12CCC(CC1)C(OC(=O)C(O)(c1ccccc1)c1ccccc1)C2 (stereo unspecified)
inactive: Potency [1] | Potency [2] | Potency [3] | Potency [4]
